Like-named read-outs stand apart in the source and are kept apart here. Among all 13,000 compounds or so, about 3,200 (25%) showed an effect of 50% or more. Some of the results follow.
Tested on: P. falciparum stage V gametocytes
Parameters: BacTiter-Glo ATP luminescence viability of purified stage V gametocytes in 384-well plates, per cent inhibition versus DMSO
Conditions: 48 h, 5 µM, inhibitor

Row | SMILES | % Inhibition [%] | % Inhibition (% Inhibition) [%]
1 | CCCN1CCC2(CC1)NC(C(=O)NCCC(C)C)Cc1c2[nH]c2cc(Cl)ccc12 (stereo not shown) [TCMDC-141295] | -32.44 | –
2 | CN1CCN(c2ccc(Nc3nccc(-c4cnn5ncccc45)n3)cc2Cl)CC1 [TCMDC-138688] | 55.04 | –
3 | Cc1cc(F)ccc1Oc1nc(Nc2ccc(N3CCOCC3)c(F)c2)nc2c1S(=O)(=O)CCC2 [TCMDC-135096] | 20 | –
4 | CCc1ccc(Cc2cnc3nc(N)nc(N)c3c2C)cc1 [TCMDC-137686] | 14.74 | –
5 | CCCN(CCC)CCCNc1ccc(C(=O)Nc2ccc(C)c(F)c2)cc1[N+](=O)[O-] [TCMDC-125685] | 15.23 | –
6 | CCCc1c(C(=O)Nc2ccc3c(c2)CCN(C2CCC2)CC3)cnn1-c1ccc(Cl)cc1 [TCMDC-136081] | 40.23 | –
7 | O=C(Cc1ccc(Nc2nccc(Nc3cccc4[nH]ncc34)n2)cc1)Nc1ccc(C(F)(F)F)cc1 [TCMDC-136243] | 0.831 | –
8 | COc1cc(Cc2cnc(N)nc2N)cc(OCCCOc2ccccc2)c1OC [TCMDC-137687] | 38.19 | –
9 | Cn1cc(CN2CCC(CCOC(c3ccccc3)c3ccccc3)CC2)cn1 [TCMDC-136046] | 75.05 | –
10 | O=C(NCCCCN1CCCC2c3ccc(O)cc3CCC21)c1ccc(-c2ccccc2)cc1 (stereo not shown) [TCMDC-139084] | – | -62.82
11 | COCCCNC(=O)[C@H]1CNCCN1C(=O)c1ccccc1 [TCMDC-141239] | -7.699 | –
12 | CN(C)c1ccc(N2C(N)=NC(N)=NC23CCCC3)cc1 [TCMDC-123607] | 9.069 | –
13 | FC(F)c1nc2ccccc2n1-c1nc(N2CCOCC2)nc(N2CCOCC2)n1 [TCMDC-137004] | 98.45 | –
14 | O=C(CCCCCNC(=O)c1ccc(O)c(-c2ccc(Cl)c(Cl)c2)c1)NCCN1CCOCC1 [TCMDC-140848] | 9.445 | –
15 | CN1CCC[C@H]1COc1ccc(CN2CC[C@H](NC(=O)c3ccc(Cl)c(Cl)c3)C2)cc1Cl [TCMDC-140275] | -2.162 | –
16 | Cc1cccc2nc(-c3ccc(-c4ccc(NC(=O)NC5CC5c5ccccc5)cc4)cc3)[nH]c12 (stereo not shown) [TCMDC-133255] | -29.85 | –
17 | O=C(O)c1cc(C(F)(F)F)co1 [TCMDC-124155] | -1.887 | –
18 | O=C(NCCCCCN1CCC(c2c[nH]c3ccccc23)CC1)Nc1cccc(Cl)c1 [TCMDC-139167] | 82.38 | –
19 | CC(C)c1ccc(NC(=S)NN=Cc2ccccn2)cc1 [TCMDC-125520] | 108.1 | –
20 | COc1ccc(CCn2c(=N)c(C(=O)NCc3ccc(C)cc3)cc3c(=O)n4ccccc4nc32)cc1 [TCMDC-124475] | 27.16 | –
21 | O=C(NC1CC1)c1cnc(N2CCC(c3ccccc3)CC2)c(Cl)c1 [TCMDC-134605] | 18.88 | –
22 | NCC1CCCN1Cc1ccc(-c2cccc(-c3nc4ccc(F)cc4[nH]3)c2)cc1 (stereo not shown) [TCMDC-132998] | 102.5 | –

Row | SMILES | % Inhibition [%] | % Inhibition (% Inhibition) [%]
23 | CC(C)(C)c1ccc(CNC(=O)/C=C/c2ccc(CNC3CCNCC3)cc2)cc1 [TCMDC-140773] | 88.02 | –
24 | CC(=O)Nc1cccc(C(=O)Nc2cccc(-c3ccc(-c4nc5c(C)cccc5[nH]4)cc3)c2)c1 [TCMDC-132136] | -12.3 | –
25 | COc1cc(Cc2cnc(N)nc2N)cc(OCCCCCCC(=O)O)c1OC [TCMDC-137630] | -3.564 | –
26 | Cc1cc(N2CCCC2)nc(Nc2ccc(NC(=O)c3cccc(F)c3)cc2)n1 [TCMDC-124709] | -4.91 | –
27 | CCOc1cc2ncnc(Nc3ccc(OCc4c(Cl)cccc4Cl)c(OC)c3)c2cc1OCC [TCMDC-131927] | -5.801 | –
28 | O=C(NC1CCCCC1)N(Cc1cccc(-c2ccc(CNC3CCCC3)cc2)c1)C1CCN(Cc2ccccc2)CC1 [TCMDC-140631] | 106.7 | –
29 | Fc1ccc2[nH]cc(CCNCc3ccc(-c4cccc(-c5nc6ccccc6[nH]5)c4)cc3)c2c1.O=C(O)C(F)(F)F [TCMDC-132573] | 88.58 | –
30 | COc1ccc2nccc([C@@H](O)CN3CCC(NCCOc4c(C)cccc4F)CC3)c2c1 [TCMDC-140657] | 37.85 | –
31 | COc1ccc(-c2cnc(N)c(-c3ccc(O)c(OC)c3)c2)cn1 [TCMDC-133350] | 11.39 | –
32 | CN1CCCN(c2ccnc3cc4c(cc23)N(C(=O)c2ccc(Cl)c(Cl)c2)CC4)CC1 [TCMDC-140242] | 99.6 | –
33 | O=C(Nc1ccc(OC2CCN(Cc3ccsc3)C2)c(Cl)c1)c1ccsc1 (stereo not shown) [TCMDC-133947] | 1.522 | –
34 | Cn1ccc(C(=O)Nc2ccc3c(c2)CN(Cc2ccc(N4CCCC4)o2)CCC3)n1 [TCMDC-134722] | -3.632 | –
35 | O=C(Nc1cccc(CN2CCN(Cc3ccc(O)cc3)CC2)c1)c1cccc(C(F)(F)F)c1 [TCMDC-141885] | -19.52 | –
36 | N#Cc1cc(N(CCCOc2cccc(OC(F)(F)F)c2)Cc2ccccc2C(F)(F)F)ccc1C(F)(F)F [TCMDC-132783] | -11.19 | –
37 | COc1ccc(CNC2CCN(c3ccc(NC(=O)c4cccc(Cl)c4)cc3)CC2)cc1OC [TCMDC-124658] | -12.9 | –
38 | Cc1c(Cc2ccc(C(C)C)cc2)cnc2nc(N)nc(N)c12 [TCMDC-138044] | 4.775 | –
39 | O=C(O)C(F)(F)F.c1cc(-c2ccc(CNCc3ccsc3)cc2)cc(-c2nc3ccccc3[nH]2)c1 [TCMDC-132563] | -10.09 | –
40 | COc1ccc(C(=O)Nc2ccc3nc(N4CCCCC4)cc(C)c3c2)cc1[N+](=O)[O-] [TCMDC-125448] | -8.807 | –
41 | CC1CN(Cc2ccccc2)CCN1c1ccc(NC(=O)c2cccs2)cc1 (stereo not drawn) [TCMDC-135005] | 31.52 | –
42 | CN1CCC(N(C)C(=O)C=Cc2cn(-c3ccccc3)nc2-c2cc3ccccc3o2)CC1 [TCMDC-124569] | 79.49 | –
43 | COCCn1c(Sc2ncnc3sccc23)nc2ccccc21 [TCMDC-125258] | 10.99 | –

— publication PMC4552634, “A New Set of Chemical Starting Points with Plasmodium falciparum Transmission-Blocking Potential for Antimalarial Drug Discovery” (PLoS ONE, 2015)
